Experimental findings from PubChem BioAssay AID504652 (National Center for Advancing Translational Sciences (NCATS), 2011) are described below.

Several values for one entry are separate records, joined by “and”; a condition that tells them apart may be missing. Identical values can stand only once. Out of some 360,000 compounds screened, about 11,000 (3.1%) were called active. The sample as a whole holds a higher share of actives than the screen did. A number with no mark means an inactive call. No stated cut-off is given here; in the data, active means activity change below about -30%; inactive means the rest.
On the % scale 0 is the no-effect control and ±100 the full control effect.

The assay deals with D(1A) dopamine receptor (Homo sapiens) (UniProt P21728). In words: Antagonist of Human D 1 Dopamine Receptor: qHTS. Conditions: HEK293 TREx D1 cells, calcium flux, dopamine EC80; at 10 µM; stronger effect = lower value. An excerpt: Dopamine receptors (DARs) are involved in the etiology and/or therapy of a number of neuropsychiatric and endocrine disorders. For instance, all receptor-based antiparkinsonian drugs work via stimulating the […] DAR subtype whereas all FDA-approved antipsychotic agents are antagonists of this receptor. […] There are three different types of allosteric modulators that we are seeking, two of which will stimulate or augment receptor signaling, allosteric agonists and potentiators, while the third, allosteric antagonists, will attenuate receptor signaling. The present primary screening assay measures compound antagonism after an EC80 addition of dopamine by tracking calcium flux in a […], inducible Hek293 Trex D1 cell line. NIH Chemical Genomics Center [NCGC] NIH Molecular Libraries Probe Centers Network [MLPCN] MLPCN Grant: NS064831-01 Assay Submitter (PI): David Sibley
Chain of D(1A) dopamine receptor (Homo sapiens) (P21728 whole entry, looked up): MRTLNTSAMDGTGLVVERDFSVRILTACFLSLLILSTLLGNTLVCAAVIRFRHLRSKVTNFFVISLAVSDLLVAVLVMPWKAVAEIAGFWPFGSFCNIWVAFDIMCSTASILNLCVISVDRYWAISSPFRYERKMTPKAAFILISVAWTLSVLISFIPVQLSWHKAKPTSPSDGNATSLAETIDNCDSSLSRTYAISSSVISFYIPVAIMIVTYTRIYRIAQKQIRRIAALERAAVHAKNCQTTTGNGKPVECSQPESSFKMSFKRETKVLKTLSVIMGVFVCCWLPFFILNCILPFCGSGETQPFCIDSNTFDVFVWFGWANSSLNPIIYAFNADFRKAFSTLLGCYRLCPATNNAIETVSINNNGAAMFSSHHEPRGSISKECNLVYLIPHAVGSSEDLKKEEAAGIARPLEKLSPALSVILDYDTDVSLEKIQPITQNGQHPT
Freshly passaged cells are plated in 1536 well black, clear bottom plates at a density of 4000 cells/well in 3 ul of complete media containing 1x tetracycline inducer. After an overnight incubation at 30 C in 5% CO2, cells are loaded with 2 ul of the no wash Calcium Assay Kit (ABD Bioquest) and incubated at room temperature for 30 to 90 minutes. Agonist read: A 10 cycle (1 second/cycle) baseline measurement is taken and then the FDSS online 1536 pintool delivers 23 nl of compound library (as well as dopamine controls) to the plate. The plate is measured for kinetically at 1 cycle/sec for 180 seconds. Following the 180 second read, 1 ul of an EC80 (negative modulation assay) is delivered by an onboard pipette head. Measurements are taken kinetically for an additional 180 seconds.
Take `O=C(CSc1ncn[nH]1)Nc1ccnc2ccccc12`: the activity change, negative = inhibition is -18.5%.

`Cc1cccc(OCC(O)Cn2c(=N)n(CCN3CCOCC3)c3ccccc32)c1` (stereo not drawn): the activity change, negative = inhibition is -8.76%.

Turning to `CC1CCC(N2CC(=O)N(CCC3=CCCCC3)C(c3ccc(F)cc3)C2=O)CC1` (stereo not drawn), the activity change, negative = inhibition was -13.9%.

Consider `CCOC(=O)CSc1nnc(NC(=O)c2cccc(S(=O)(=O)N3CCCCC3)c2)s1`, for which the activity change, negative = inhibition is -31.1% (active).

As to `CCc1nn(CCCC(=O)NC(C)c2ccccc2)c(=O)c2cc3occc3n12` (stereo not drawn), the activity change, negative = inhibition was 5.05% and -4.27%.

With `O=S(=O)(c1ccc(Br)cc1)c1nnn2c1nc(NC1CCCCCC1)c1sccc12`, the activity change, negative = inhibition is 4.84%.

For `CN1CCN(CCNC(=O)Nc2ccc([N+](=O)[O-])cc2)CC1`, the activity change, negative = inhibition is -6.04%.

For the compound `O=C(Nc1ccccc1F)C(c1ccccc1)N1Cc2ccccc2C1=O` (stereo not drawn), the activity change, negative = inhibition is -0.199%.

`CCCN1C(=O)C(O)(CC(=O)c2ccc(CC)cc2)c2cc(Br)ccc21` (stereo not drawn): the activity change, negative = inhibition was -2.04%.

For `COc1ccc(NC(=O)C2=NNC(=O)CC2)cc1S(=O)(=O)N1CCCCC1`, the activity change, negative = inhibition is -34.7% (active).

As for `CCOC(=O)N1CCN(c2c(NCCN3CCN(c4ccccc4F)CC3)c(=O)c2=O)CC1`, the activity change, negative = inhibition was -21.9%.

Turning to `Cc1ccccc1CS(=O)(=O)CC1Nc2ccc(C(=O)NCc3ccc(Cl)cc3)cc2NC1=O` (stereo not drawn), the activity change, negative = inhibition is -8.08%.

For the compound `COc1ccc(N2CCN(C(=O)CCSCc3ccccc3F)CC2)cc1`, the activity change, negative = inhibition was -20.6%.

In the case of `Cc1cc(NC(=O)Nc2ccc(Cl)cc2)n(-c2ccccc2)n1`, the activity change, negative = inhibition was -15.2%.

Turning to `Cc1ccc(CSc2nc3cccnc3n2Cc2ccc(C(=O)NC3CC3)cc2)cc1`, the activity change, negative = inhibition was -0.852%.

On to `Cc1cccc(NC(=O)CN(c2ccc(C(C)C)cc2)S(=O)(=O)c2c(C)nn(C)c2C)c1C`, for which the activity change, negative = inhibition was -5.46%.

`CC(=O)N1CCCc2cc(S(=O)(=O)Nc3ccc(Cl)cc3F)ccc21`: the activity change, negative = inhibition was -13.2%.

With `COc1ccccc1CN(C)C(=O)C1(c2ccc(Cl)cc2)CC1`, the activity change, negative = inhibition was -0.3%.

For the compound `CCCOc1ccc(C2=CSC3=NCCN23)cc1Cl`, the activity change, negative = inhibition was 3.06%.

As for `COc1cc(C)c(S(=O)(=O)N2CCOCC2)c(C)c1C`, the activity change, negative = inhibition was -2.39%.

As for `COc1ccc(C(=O)Nc2cccc(C(=O)OCc3cc(=O)n4c5c(sc4n3)CCCC5)c2)cc1`, the activity change, negative = inhibition was -2.93%.

For `C=CCN1C(=NC(=O)COc2ccccc2)SC2CS(=O)(=O)CC21` (stereo not drawn), the activity change, negative = inhibition is 5.52%.

For `CC(=O)N1CCN(CC(=O)Nc2ccc(C)c(F)c2)CC1`, the activity change, negative = inhibition was 1.94%.

Regarding `Cc1ccc2nc(N(CCN(C)C)C(=O)C3=COCCO3)sc2c1`, the activity change, negative = inhibition was -34.5% (active).

Consider `COC(=O)c1scc(-c2ccccc2)c1S(=O)(=O)Nc1ccccc1`, for which the activity change, negative = inhibition was -7.67%.

In the case of `COCC(C)NS(=O)(=O)c1ccc(N2CCCCS2(=O)=O)cc1` (stereo not drawn), the activity change, negative = inhibition is -32.2% (active).

As for `COc1cccc(COc2ccc(N(C)S(=O)(=O)c3ccccc3)cc2)c1`, the activity change, negative = inhibition was -1.51%.

Consider `COc1cccc(CNC(=O)C(=O)NCC(c2cccs2)S(=O)(=O)c2ccccc2)c1` (stereo not drawn), for which the activity change, negative = inhibition was 10.2%.

Regarding `O=S(=O)(c1ccc2c(c1)OCCO2)N1CCN(S(=O)(=O)c2cc(F)ccc2F)CC1`, the activity change, negative = inhibition was -3.7%.

As for `CCOC(=O)c1cc2c(=O)n3ccccc3nc2n(CCCOC)c1=NC(=O)C(C)Oc1ccccc1` (stereo not drawn), the activity change, negative = inhibition was -0.513%.

Consider `COc1cccc(NC(=O)C(=O)NCC(c2ccc3c(c2)OCO3)N2CCN(C)CC2)c1` (stereo not drawn), for which the activity change, negative = inhibition is 27.8%.

`COc1cc(NC(=O)CCn2nc(C)cc2C)cc(OC)c1OC`: the activity change, negative = inhibition was 34.5%.

As for `COc1cc2[nH]c(=O)n(Cc3ccc(C(=O)NC4CCN(Cc5ccccc5)CC4)cc3)c(=O)c2cc1OC`, the activity change, negative = inhibition was 8.55%.

As to `Cn1c(=O)c2sccc2n2c(CCC(=O)NCc3ccccc3Cl)nnc12`, the activity change, negative = inhibition was -4.17%.

With `CN(C(=O)CN(CCO)CC(=O)N(C)C(C)(C)Cc1ccccc1)C(C)(C)Cc1ccccc1`, the activity change, negative = inhibition is -97.3% (active).

`NC(=O)N1CCCC1C(=O)Nc1ccc(Cl)c(Cl)c1` (stereo not drawn): the activity change, negative = inhibition is -6.92%.

In the case of `CCN1CCN(Cc2c(O)ccc3c(=O)c(-c4ccc(OC)c(OC)c4)c(C(F)(F)F)oc23)CC1`, the activity change, negative = inhibition was 10.8%.

With `O=C(O)[C@@H]1CCCN1c1ncnc2sc3c(c12)CCC3`, the activity change, negative = inhibition is -59.2% (active).

For `O=C(OCC(=O)N1CCN(C(=O)c2ccco2)CC1)c1ccc(Cl)c(Cl)c1`, the activity change, negative = inhibition was -10.9%.

As to `CCCCC(CCC(=O)Nc1ccc(C(=O)OCC)cc1)C(=O)O` (stereo not drawn), the activity change, negative = inhibition is -5.38%.

For `COc1ccc(C(=O)OCC(=O)Nc2ccc3[nH]c(=O)[nH]c3c2)c(OC)c1OC`, the activity change, negative = inhibition is -37.4% (active).

As to `NS(=O)(=O)c1ccc(NC(=O)COC(=O)c2c3c(nc4ccccc24)/C(=C\c2ccc4c(c2)OCO4)CCC3)cc1`, the activity change, negative = inhibition is -45.1% (active).

In the case of `Cc1ccc(S(=O)(=O)N2CCN(C)CC2)cc1`, the activity change, negative = inhibition is 0.986%.
